Compounds with a hit are over-represented: about 5.7% of the library has one in this group of screens.
HT1080-NT tox: kills 2HG-producing HT-1080-NT fibrosarcoma cells. HT-1080-NT fibrosarcoma viability, CellTiter-Glo ATP luminescence, 48 h. Potency, µM (doses to about 46.1 µM), for inactives: at the top dose activity, negative = less viability, actives largely listed as cytotoxic. actives 1.6% (n = 360,000);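 also: NT is the 2HG producing partner of a matched IDH1 knockdown line; 0% = DMSO-treated cells and -100% = media-only wells without cells; nearly all actives have a fitted effect of over 55% in size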
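Luminescent CellTiter-Glo readout after 48 hours of compound exposure at 37 degrees C defined viability of HT-1080-NT cells. Activity was normalized to DMSO wells and cell-free media wells; concentration-response curves were fitted and assigned curve classes.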
KB-3-1 cytotox: kills parental KB-3-1 adenocarcinoma cells; KB-3-1 viability, CellTiter-Glo ATP luminescence, 72 h; Potency, µM (top dose mostly 46.1 µM), most hits filed as cytotoxic; actives 1.4% (n = 400,000); AID 1347075; also: nearly all actives have a fitted effect of over 60% in size
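Here the drug-naive KB-3-1 line serves as comparator for MDR sub-line selectivity; cells received compound titrations, 72 h at 37 °C, then CellTiter-Glo readout.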
HT1080 IDH1KD tx: HT-1080 IDH1 knockdown cell toxicity (counter line) | Potency, µM (highest dose often 46.1 µM), inactives show at the highest dose activity, negative = toxicity, usual class: cytotoxic | HT-1080 IDH1 knockdown viability, ATP luminescence, 48 h | actives 2% (n = 360,000);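 also: 0% = DMSO wells and -100% = cell-free medium wells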
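HT-1080-IDH1KD cells (IDH1 knocked down), 750/well in RPMI with 5% FBS, treated with compound 48 h at 37 degrees C. Viability by CellTiter-Glo luminescence, normalised to DMSO and no-cell wells; concentration-response curves classed.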
KB-V1 cytotox: kills drug-selected multidrug resistant KB-V1 cells | KB-V1 MDR cells viability, CellTiter-Glo, 72 h | Potency, µM (series often up to 46.1 µM), most hits filed as cytotoxic | actives 3.4% (n = 400,000); also: nearly all actives have a fitted effect of over 60% in size
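qHTS viability screen in drug-selected KB-V1 MDR cells: 72 h compound treatment at 37 degrees C, ATP luminescence end point.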
Active calls of the source: *; i = inactive; ? = inconclusive; nt = no result shown; ! = a repeat was not active. Calls follow the shape of the dose curve; as a rule, active = well fitted curve in the direction sought with a large enough effect; inconclusive = small, poorly fitted or top-dose-only effect, or another doubt; inactive = no such curve, though single readings can be large; an effect the other way counts as inactive or inconclusive. Unless noted, % is scaled to controls: 0 for no effect and ±100 for the full control effect; potency is read from the fitted curve at half-maximal effect.

SMILES	HT1080-NT tox	KB-3-1 cytotox	HT1080 IDH1KD tx	KB-V1 cytotox
COc1ccc(-c2ccc(-c3noc(C)n3)c(OC)n2)cc1	?	i	-7%	i
COc1ccc(C(NC(=O)C2CCN(CCOc3ccc(Cl)cc3Cl)CC2)c2ccccn2)cc1 (stereo not drawn)	23µM*	i	21µM*	i
COC(=O)c1c(NC(=O)c2ccc([N+](=O)[O-])o2)sc2c1CCN(C(C)C)C2	21µM*	6.5µM*	4.6µM*	15µM*
O=C(Nc1cccc(S(=O)(=O)N2CCCCC2)c1)c1ccc(S(=O)(=O)C(F)F)cc1	0%	?	-15%	7.3µM*
CSCCC(NC(=O)COc1ccccc1)C(=O)NC1CCC(C)CC1 (stereo not drawn)	5%	i	-2%	8.2µM*
O=C1COc2cc(S(=O)(=O)CCC(=O)N3CCN(c4ccccc4)CC3)c(Cl)cc2N1	nt	i	nt	i
CCOC(=O)[C@]12CCCC=C1N(Cc1ccc(Cl)cc1Cl)C(=O)[C@H](CC(=O)NCc1cccc(C(F)(F)F)c1)C2	33µM*	?	?	16µM*
Cc1ccc(Cn2c(CN3CCN(c4cccc(Cl)c4)CC3)nc3c2c(=O)n(C)c(=O)n3C)cc1	nt	i	nt	i
N#CC1=C(N)NC(SCc2ccc(F)cc2)=C(C#N)C12CCCCC2	21µM*	23µM*	23µM*	?
COC(=O)c1cc2c(ccn2-c2ccc(F)cc2)n1Cc1cccc(OC)c1	-11%	i	?	13µM*
COc1cc(NC(=O)c2noc3c2CCc2ccccc2-3)cc(OC)c1OC	nt	i	nt	i
COc1cc(NC(=O)CSc2nc(-c3ccc(C(C)C)cc3)no2)cc(OC)c1	nt	i	nt	i
Cc1ccc(-n2c(C)cc3c2CC(C)(C)CC3=O)cc1C	-2%	i	2%	i
COc1cc(/C=C2/C(=O)c3cccc([N+](=O)[O-])c3C2=O)c(Br)cc1O	?	i	18µM*	i
CCCCc1ccc(C(=O)N/C(=C\c2ccc(C)cc2)C(=O)NC2CCCCC2)cc1	nt	i	nt	i
O=C(CN1CCN(Cc2ccc(F)cc2Cl)S1(=O)=O)Nc1ccc(F)cc1	nt	i	nt	i
COc1ccccc1-c1c(C(F)(F)F)oc2cc(OS(C)(=O)=O)ccc2c1=O	0%	?	-11%	21µM*
CCOc1ccc2nc(Cl)c(C3CC(c4ccccc4)=NN3C(=O)CCC(=O)O)cc2c1 (stereo not drawn)	nt	i	nt	i
Cc1cc(C)c2c(c1)N[C@H](c1cccs1)[C@@H]1CCO[C@H]21	9%	?	9%	i
Cc1ccccc1NC(=O)COC(=O)c1ccc(S(C)(=O)=O)c([N+](=O)[O-])c1	?	21µM*!	10µM*	i
COc1ccc(S(=O)(=O)N2CCC(NC(=O)Nc3ccc(C)cc3)CC2)cc1	-2%	i	7%	18µM*
CCc1ccc(NC(=O)c2cc(S(=O)(=O)N3CCCCCC3)ccc2F)cc1	nt	i	nt	i
O=C(NC1c2ccccc2-c2ccccc21)N1CCCCC1	0%	?	8%	16µM*
C=CCn1c(O)c(N=NC(=S)Nc2cccc(OC)c2)c2ccccc21	-15%	2.3µM*	-26%	?
Cc1ccc(NC(=O)Cn2c(=O)n(CCc3ccccc3)c(=O)c3c4c(sc32)CCCC4)c(C)c1	nt	i	nt	i
SMILES	HT1080-NT tox	KB-3-1 cytotox	HT1080 IDH1KD tx	KB-V1 cytotox
Cc1cccn2c(=O)c3cc(C(=O)NCCN4CCOCC4)c(=N)n(CCN4CCOCC4)c3nc12	12%	i	0%	?
CCOC(=O)c1c(NC(=O)Cn2cnc([N+](=O)[O-])n2)sc2c1CCC(C)C2 (stereo not drawn)	?	i	?	i
Cc1occc1-c1nnc(SCC(=O)Nc2ccccc2)n1Cc1ccccc1	-12%	i	0%	?
CCOC(=O)c1ccccc1NC(=O)Cc1c(C(=O)O)c(C)cn1C	nt	i	nt	i
Cc1ccc(NS(=O)(=O)c2ccc(-c3cnc(C4CC4)o3)cc2)c(C)c1	?	2.1µM*	0.82µM*	2.6µM*
COc1cccc(NC(=O)CCN2C(=O)C3CC=CCC3C2=O)c1 (stereo not drawn)	1%	i	-17%	i
COc1cc(SC)ccc1C(=O)NCc1ccc(C)cc1	4%	i	?	i
Cc1cccc(NC(=O)C2CCC(CNS(=O)(=O)c3ccc(Br)s3)CC2)c1 (stereo not drawn)	nt	i	nt	i
CC(C)c1ccc(S(=O)(=O)/N=C2/C=C(Sc3ncn[nH]3)C(=O)c3ccccc32)cc1	2.9µM*	i	4.6µM*	?

From PubChem BioAssay
